AC50 and outcome data for 14 molecules are collected here from PubChem BioAssay (EPA / NIEHS).

What all share (settings): primary human HUVEC with PBMC; actives raise or lower the signal
A short description of assay [1]: BSK_LPS_PGE2: BioMAP Diversity Plus: LPS Assay for Prostaglandin E2 (PGE2) Biomarker Activity (AID 2283082).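 As to AC50: secreted prostaglandin E2 measured by ELISA in LPS-stimulated co-culture.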 The essentials:
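PGE2 release measured by ELISA in an LPS-activated co-culture of human umbilical vein endothelial cells and peripheral blood mononuclear cells, read at 24 h post-dosing. DMSO served as baseline for bidirectional curve fitting.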

Read-out in assay [2]: Macrophage colony-stimulating factor (MCSF), CSF1 (gene 1435)
Nature of the assay: BSK_LPS_MCSF: BioMAP Diversity Plus: LPS Assay for Macrophage colony-stimulating factor (MCSF) Biomarker Activity (AID 2283083). The essentials: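 Bidirectional fit versus DMSO of ELISA-measured M-CSF in co-cultured human umbilical vein endothelial cells and PBMC, sampled 24 h after dosing.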

Read-out in assay [3]: Tissue Factor, F3 (gene 2152)
Nature of the assay: BSK_LPS_TissueFactor: BioMAP Diversity Plus: LPS Assay for Tissue Factor Biomarker Activity (AID 2283084). The essentials:
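Read-out: CD142 ELISA, 24 h. System: LPS-driven human endothelial/PBMC co-culture. Analysis: up- or down-signal fitted against DMSO.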

Read-out in assay [4]: Tumor necrosis factor (Homo sapiens) (UniProt P01375)
Nature of the assay: BSK_LPS_TNFa: BioMAP Diversity Plus: LPS Assay for Tumour Necrosis Factor alpha (TNFa) Biomarker Activity (AID 2283085).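 As to AC50: TNFa protein level quantified by ELISA in the co-culture.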 The essentials: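 TNFa was quantified by ELISA in LPS-activated co-cultures of human endothelial cells and PBMC, 24 h post-dosing. Both increases and decreases versus DMSO were fitted.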

Read-out in assay [5]: Vascular cell adhesion molecule 1 (VCAM1), VCAM1 (gene 7412)
Nature of the assay: BSK_LPS_VCAM1: BioMAP Diversity Plus: LPS Assay for Vascular cell adhesion molecule 1 (VCAM1) Biomarker Activity (AID 2283086). The essentials:
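VCAM-1 quantified by ELISA in an LPS-activated co-culture of human endothelial cells and peripheral blood mononuclear cells, read 24 h post-treatment. Fitted in both directions versus DMSO; parallel SRB staining flags overt cytotoxicity.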

Read-out in assay [6]: CD38, CD38 (gene 952)
Nature of the assay: BSK_SAg_CD38: BioMAP Diversity Plus: SAg Assay for CD38 Biomarker Activity (AID 2283087). The essentials: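 CD38 quantified by ELISA (fluorescence) in a superantigen-activated endothelial cell–PBMC co-culture at 24 h post-dose. Activity fitted in both directions relative to DMSO; parallel SRB and Alamar Blue cytotoxicity read-outs.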

Read-out in assay [7]: CD40, CD40 (gene 958)
Nature of the assay: BSK_SAg_CD40: BioMAP Diversity Plus: SAg Assay for CD40 Biomarker Activity (AID 2283088). The essentials: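 Endpoint derived by fitting increases or decreases versus DMSO controls. CD40 is detected by fluorescence ELISA in a human vascular co-culture of endothelium and PBMC at 24 h.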

Read-out in assay [8]: CD69, CD69 (gene 969)
Nature of the assay: BSK_SAg_CD69: BioMAP Diversity Plus: SAg Assay for CD69 Biomarker Activity (AID 2283089).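 As to AC50: cell surface CD69 protein quantified by ELISA with fluorescence detection.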 The essentials: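 HUVEC co-cultured with PBMC were dosed with chemical, and CD69 was measured by ELISA with fluorescence read-out 24 h later. Bidirectional curve fitting used DMSO as negative control and activity baseline.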

Read-out in assay [9]: Monocyte Chemoattractant Protein-1 (MCP1), CCL2 (gene 6347)
Nature of the assay: BSK_SAg_MCP1: BioMAP Diversity Plus: SAg Assay for Monocyte Chemoattractant Protein-1 (MCP1) Biomarker Activity (AID 2283090). The essentials: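 Values derive from bidirectional fitting of ELISA-measured MCP1 against DMSO controls. Readings were taken 24 h after dosing human vascular endothelial cells co-cultured with peripheral blood mononuclear cells under superantigen stimulation.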

Read-out in assay [10]: E-selectin (Homo sapiens) (UniProt P16581)
Nature of the assay: BSK_SAg_Eselectin: BioMAP Diversity Plus: SAg Assay for Eselectin Biomarker Activity (AID 2283091). The essentials:
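Endpoint values derive from bidirectional fitting relative to DMSO, using ELISA-measured E-selectin in a human vascular co-culture (umbilical vein endothelium plus PBMC) sampled 24 h after dosing.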

Values joined by “and” are separate entries in the source; they are usually repeats but may differ in a detail not shown here. Identical values can stand only once. Active and inactive are the calls of the source. The calls were made as follows: active = hit-call score of the fitted dose curve at least 0.9, where 1 is the maximum; inactive = score below 0.9.

Broadly, the AC50 is the concentration giving half of the maximal activity seen.

Sequence of Tumor necrosis factor (Homo sapiens) (P01375 whole entry, looked up): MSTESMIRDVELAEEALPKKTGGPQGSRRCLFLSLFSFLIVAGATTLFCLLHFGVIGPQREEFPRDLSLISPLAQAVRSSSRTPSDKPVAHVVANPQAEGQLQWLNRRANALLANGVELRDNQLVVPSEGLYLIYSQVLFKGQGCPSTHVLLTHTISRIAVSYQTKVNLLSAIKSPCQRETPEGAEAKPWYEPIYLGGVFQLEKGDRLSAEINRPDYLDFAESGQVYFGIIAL
Sequence of E-selectin (Homo sapiens) (P16581 whole entry, looked up): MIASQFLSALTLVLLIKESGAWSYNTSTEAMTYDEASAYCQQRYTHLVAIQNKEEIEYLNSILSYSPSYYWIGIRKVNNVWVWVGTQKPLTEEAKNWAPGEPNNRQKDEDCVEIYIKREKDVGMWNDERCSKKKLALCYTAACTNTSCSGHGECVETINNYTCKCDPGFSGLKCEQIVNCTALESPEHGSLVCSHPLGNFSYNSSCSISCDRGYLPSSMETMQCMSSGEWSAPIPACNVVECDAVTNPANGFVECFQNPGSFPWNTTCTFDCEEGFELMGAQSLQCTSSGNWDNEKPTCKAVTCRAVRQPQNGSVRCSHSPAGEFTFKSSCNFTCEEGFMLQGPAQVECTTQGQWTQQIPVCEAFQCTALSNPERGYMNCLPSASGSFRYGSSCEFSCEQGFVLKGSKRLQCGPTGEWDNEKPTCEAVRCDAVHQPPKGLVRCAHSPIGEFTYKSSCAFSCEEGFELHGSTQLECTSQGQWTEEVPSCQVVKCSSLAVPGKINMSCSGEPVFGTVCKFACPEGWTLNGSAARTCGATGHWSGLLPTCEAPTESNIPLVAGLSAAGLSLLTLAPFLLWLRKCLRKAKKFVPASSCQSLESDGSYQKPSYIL

Turning to `Oc1cc(Cl)ccc1Oc1ccc(Cl)cc1Cl`, the AC50 in [1] was 6.07 µM (active) [middle of 4 runs]; in [2], 18.7 µM (active) [middle of 4 runs]; in assay [3] it was 28.1 µM (active) and 14.7 µM (active) and 30.3 µM (active); in assay [4], 31.2 µM (active) [middle of 4 runs]; in assay [5] it was 25.8 µM (active) [middle of 4 runs]; in assay [6], 12.4 µM (active) [middle of 4 runs]. The AC50 is 12.9 µM (active) [middle of 4 runs] in [7]; 13.5 µM (active) and 14.7 µM (active) and 14.4 µM (active) in assay [8]; 12.5 µM (active) [middle of 4 runs] in assay [9]; 12.7 µM (active) [middle of 4 runs] in [10].
Consider `O=[N+]([O-])c1c(Cl)c(Cl)c(Cl)c(Cl)c1Cl`, for which the result in assay [1], in assay [3], in [6], in assay [7], in [8] and in assay [9] was inactive. For the same molecule, the AC50 in [2] was 22.4 µM (active); in assay [4], 25.9 µM (active); in assay [5], 25.5 µM (active); in assay [10], 20 µM (active).
`CC(C)(C)C(O)/C(=C\c1ccc(Cl)cc1Cl)n1cncn1` (centres undefined): the AC50 in [1] was 0.994 µM (active); in assay [2], 20.6 µM (active); in assay [5], 27.6 µM (active); in [6] it was 27.5 µM (active); in assay [7], 25.6 µM (active); in [8], 15.8 µM (active). The AC50 in assay [9] is 31.8 µM (active); in assay [10] it was 27.3 µM (active). Also, the result in [3] and in [4] was inactive.
With `COP(=S)(OC)Oc1ccc([N+](=O)[O-])cc1`, the AC50 was 14.6 µM (active) in [1]; 15.4 µM (active) in assay [2]; 20 µM (active) in [6]; 13.8 µM (active) in [7]; 15.5 µM (active) in [8]; 14.5 µM (active) in [9]. For the same molecule, the AC50 in assay [10] was 30.9 µM (active). Further, the outcome in assay [3], in [4] and in assay [5] was inactive.
With `COC(=O)c1ccccc1S(=O)(=O)NC(=O)N(C)c1nc(C)nc(OC)n1`, the outcome in assay [1], in [2], in assay [3], in [4], in [5] and in assay [6] was inactive. The outcome in assay [7], in assay [8], in [9] and in assay [10] was inactive.
On to `COC(=O)c1ccccc1S(=O)(=O)NC(=O)Nc1nc(C)nc(OC)n1`, for which the result in [1], in assay [2], in assay [3], in [4], in assay [5] and in assay [6] was inactive. The result in assay [7], in assay [8], in assay [9] and in assay [10] was inactive.
For the molecule `CNC(=O)Oc1cccc(N=CN(C)C)c1`, the result in assay [1], in assay [2], in [4], in assay [8] and in assay [9] was inactive. For the same molecule, the AC50 in [3] was 26.5 µM (active); in assay [5] it was 17.4 µM (active); in [6], 33 µM (active); in assay [7] it was 34.6 µM (active); in assay [10] it was 18.7 µM (active).
Regarding `Oc1ccc(Cl)cc1Cc1ccccc1`, the AC50 in [2] was 29.6 µM (active) [middle of 7 runs]; in [3], 33.6 µM (active) [middle of 7 runs]; in assay [4], 32 µM (active) [middle of 7 runs]; in assay [5] it was 32.5 µM (active) [middle of 6 runs]; in assay [6], 33.6 µM (active) [middle of 6 runs]; in assay [7], 29.4 µM (active) [middle of 6 runs]. The AC50 in [8] was 32.7 µM (active) [middle of 7 runs]; in assay [9], 34.9 µM (active) [middle of 7 runs]; in [10], 32.5 µM (active) [middle of 5 runs].
Consider `CNC(=O)/C=C(\C)OP(=O)(OC)OC`, for which the outcome in assay [1], in assay [2], in assay [3], in [4], in assay [5] and in assay [6] was inactive. The outcome in [7], in assay [8], in assay [9] and in [10] was inactive.
Consider `COP(=S)(OC)Oc1ccc(SC)c(C)c1`, for which the results for the half-maximal activity concentration (AC50) in assay [1], in [2] and in assay [10] were 30.1 µM (active), 15.9 µM (active) and 33.6 µM (active), respectively. Moreover, the outcome in [3], in assay [4], in [5], in [6], in [7] and in assay [8] was inactive. Further, the result in [9] was inactive.
As for `COc1cc(OC)nc(NC(=O)NS(=O)(=O)c2cc(NC=O)ccc2C(=O)N(C)C)n1`, the result in [1], in assay [2], in [3], in assay [4], in assay [5] and in [6] was inactive. Moreover, the result in assay [7], in assay [8], in [9] and in assay [10] was inactive.
For `COc1nn(CSP(=S)(OC)OC)c(=O)s1`, the AC50 in assay [1] is 12.6 µM (active). Besides, the result in assay [2], in assay [3], in [4], in assay [5], in assay [6] and in assay [7] was inactive. Also, the outcome in assay [8], in assay [9] and in [10] was inactive.
Consider `CC(C)N(C(=O)COc1nnc(C(F)(F)F)s1)c1ccc(F)cc1`, for which the outcome in [1], in [2], in assay [3], in [5], in assay [6] and in assay [7] was inactive. Further, the outcome in assay [8], in [9] and in [10] was inactive. Besides, the AC50 in assay [4] was 12.6 µM (active).
`CCOc1nc(NC)nc(NC(=O)NS(=O)(=O)c2ccccc2C(=O)OC)n1`: the result in [1], in assay [2], in [3], in assay [4], in [5] and in assay [6] was inactive. The outcome in assay [7], in assay [8], in [9] and in assay [10] was inactive.
